The panel holds about 79,000 compounds, 15% with a hit somewhere; the sample as a whole holds those more often. No stated cut-off is given here; in the data, active means growth inhibition above about 70%; inactive means the rest.
How the values were obtained:
[1] = NCI Yeast Anticancer Drug Screen. Data for the rad50 strain (AID 155);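 further: 0% = growth of vehicle-only cultures of the same strain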; conditions: S. cerevisiae rad50 strain growth inhibition; at 50.0 µM; hits give high values
Procedure, shortened: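 Inhibition values express reduced yeast growth in compound-treated cultures relative to vehicle-treated controls.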

[2] = NCI Yeast Anticancer Drug Screen. Data for the mec2-1 strain (AID 157); conditions: S. cerevisiae mec2-1 strain, at 50.0 µM, hits give high values
Procedure, shortened: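 Growth inhibition is read against vehicle-treated controls after compound exposure of the mec2-1 yeast strain, which is defective in DNA damage repair or cell cycle control.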

[3] = NCI Yeast Anticancer Drug Screen. Data for the sgs1 mgt1 strain (AID 161);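 further: 0% = growth of cultures given vehicle only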; conditions: S. cerevisiae sgs1 mgt1 strain, at 50.0 µM, hits give high values
Procedure, shortened: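 Compounds are added to genetically altered yeast, and growth is compared with cultures given vehicle alone to give percent inhibition.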

[4] = NCI Yeast Anticancer Drug Screen. Data for the cln2 rad14 strain (AID 165);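 further: 0% = growth equal to vehicle treated cultures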; conditions: S. cerevisiae cln2 rad14 strain, at 50.0 µM, hits give high values
Procedure, shortened: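 Growth inhibition, relative to vehicle-treated controls, is the read-out. The test organism is a yeast strain with defined genetic alterations, cln2 rad14.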

[5] = NCI Yeast Anticancer Drug Screen. Data for the bub3 strain (AID 167); conditions: S. cerevisiae bub3 mutant strain, at 50.0 µM, hits give high values
Procedure, shortened: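 Steps: expose the mutant yeast strain to compound; grow alongside vehicle-treated cultures; measure growth; express inhibition against the vehicle cultures.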

[6] = NCI Yeast Anticancer Drug Screen. Data for the mlh1 rad18 strain (AID 175); conditions: S. cerevisiae mlh1 rad18 strain growth inhibition; at 50.0 µM; hits give high values
Procedure, shortened: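 Cells of a genetically altered yeast strain, deficient in DNA damage repair, were treated with compound. Their growth was then compared with that of vehicle-treated cultures to give inhibition.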

Measured: growth inhibition

Fc1cccc(-c2nnc(-c3ccccc3)o2)c1
inactive: [1] 34.1% | [2] 23.1% | [3] 28.9% | [4] 19.4% | [5] 37.8% | [6] -1.65%

CCCCCCCC(=O)OCC1OC(n2cc(F)c(=O)[nH]c2=O)C(NC(=O)OCc2ccccc2)C(O)C1O (stereo unspecified)
inactive: [1] -15.1% | [2] -13.8% | [3] -66.8% | [4] -7.1% | [5] -12.4% | [6] -17.6%

Cc1ccc(S(=O)(=O)N2CCCSCCSCCCN(S(=O)(=O)c3ccc(C)cc3)CC2)cc1
inactive: [1] 8.85% | [2] -10.8% | [3] 4% | [4] -45% | [5] -10.1% | [6] 2.05%

C=CC(CO)N(CC)CC (stereo unspecified)
inactive: [1] 9.55% | [2] 8.7% | [3] 7.25% | [4] 13.3% | [5] 1.8% | [6] 11.3%

O=c1[nH]c(=O)n(C2OC(CO)C(O)C2O)cc1OCCCc1ccccc1 (stereo unspecified)
inactive: [1] -23.1% | [2] -1.8% | [3] 16.4% | [4] 31.2% | [5] -5.45% | [6] 8.75%

CC(C)C1OCCOCCO1
inactive: [1] 9.45% | [2] -12.1% | [3] -18.5% | [4] -21.5% | [5] -9.4% | [6] 9.45%

CN(C)CCNC(=O)c1ccc(NC(=O)c2nc([N+](=O)[O-])cn2C)cc1
inactive: [1] -14.2% | [2] 10.6% | [3] 4.9% | [4] -22.6% | [5] -8.5% | [6] -31.6%

Cc1cccc(NC(=O)NC2CCC(CC3CCCCC3)CC2)c1 (stereo unspecified)
inactive: [1] 16.7% | [2] 5.8% | [3] 7.2% | [4] -9.6% | [5] -1.55% | [6] 7.65%

COc1ccc2c(c1)OC[C@@H]1c3cc(NC(=O)c4ccccc4)c(OC)cc3N(S(=O)(=O)c3ccccc3)[C@H]21
inactive: [1] -22.8% | [2] -6.4% | [3] -18.1% | [4] -3.3% | [5] 2.25% | [6] -2.25%

CCC1CCN=C(NS(=O)(=O)c2cc(C)c(Cl)cc2S)N1 (stereo unspecified)
inactive: [1] -29.8% | [2] -5.25% | [3] -25.2% | [4] -18.1% | [5] 4.9% | [6] -33%

CCOC(=O)c1c(C)[nH]c(=S)c(C#N)c1-c1ccc(Cl)cc1
inactive: [1] 13% | [2] 12.1% | [3] 34.4% | [4] 4.55% | [5] 28.6% | [6] -1.55%

O=NN(CCCl)C(=S)NC1CCCCC1
inactive: [1] 3.25% | [2] -0.15% | [3] 6.35% | [4] 7.2% | [5] -3.6% | [6] 47.8%

CC(C)(O)c1cc(F)ccc1N
inactive: [1] -0.75% | [2] 11.3% | [3] -1.3% | [4] 15.3% | [5] 29.6% | [6] 8.3%

O=C(O)C(Br)Cc1cccc([N+](=O)[O-])c1 (stereo unspecified)
inactive: [1] 9.4% | [2] -9.35% | [3] 10.6% | [4] -5.65% | [5] 3.45% | [6] 17.7%

CN(C)CCN=C1Nc2ccccc2C(=S)N2CSCC12 (stereo unspecified)
inactive: [1] -0.75% | [2] 17.1% | [3] -10.4% | [4] -2.05% | [5] 5.85% | [6] 11.9%

CC(=O)c1ccc(O)c(C)c1
inactive: [1] -9.3% | [2] -8.9% | [3] -6.55% | [4] 5.5% | [5] -8.1% | [6] -0.2%

COC(=O)c1nc(N)nc(C(=O)OC)c1C(=O)c1ccc(Cl)cc1Cl
inactive: [1] 7.25% | [2] -0.6% | [3] -15.5% | [4] 3.6% | [5] -8.3% | [6] -3.25%

COc1cccc2c1[C@]1(O)C(O)CCCC21 (stereo partly specified)
inactive: [1] -43.6% | [2] -6.6% | [3] -60.6% | [4] 5.95% | [5] -31.9% | [6] -35.7%

CC(C)(C)n1nc(C2CC2)c(Br)c1NC(=O)c1ccc(Cl)cc1
inactive: [1] -4.45% | [2] -0.95% | [3] 22.9% | [4] 0.45% | [5] 11.1% | [6] 1.7%

CCN(CC)CCN(C)C(=O)C(=O)c1ccccc1
inactive: [1] -20.1% | [2] -0.85% | [3] -10.6% | [4] 9.75% | [5] 4.8% | [6] -8.2%

C=CCOCC(CCl)OC(=O)C(C)C (stereo unspecified)
inactive: [1] -4.95% | [2] -11.8% | [3] -13.3% | [4] -9.9% | [5] 0.7% | [6] -20.2%

Source: PubChem BioAssay (NCI)
